Consider eleven molecules from ChEMBL document CHEMBL3988442, “University of Dundee, Small-Polar-MMV Screening Library” (2021).

Common to all, as to parameters: scale not given: direction of the effect not stated beside the values
Assay [1] deals with Protein translocase subunit SecA (Escherichia coli (strain K12)) (UniProt P10408). In words: Assay to Identify E. coli SecA ATPase Inhibitors. The format is functional. The note with it: 30 µM.
Assay [2] addresses T1, Ubiquitin-activating enzyme e1, putative (Leishmania donovani (strain BPK282A1)) (UniProt E9BSI1).
T1 sequence (whole entry): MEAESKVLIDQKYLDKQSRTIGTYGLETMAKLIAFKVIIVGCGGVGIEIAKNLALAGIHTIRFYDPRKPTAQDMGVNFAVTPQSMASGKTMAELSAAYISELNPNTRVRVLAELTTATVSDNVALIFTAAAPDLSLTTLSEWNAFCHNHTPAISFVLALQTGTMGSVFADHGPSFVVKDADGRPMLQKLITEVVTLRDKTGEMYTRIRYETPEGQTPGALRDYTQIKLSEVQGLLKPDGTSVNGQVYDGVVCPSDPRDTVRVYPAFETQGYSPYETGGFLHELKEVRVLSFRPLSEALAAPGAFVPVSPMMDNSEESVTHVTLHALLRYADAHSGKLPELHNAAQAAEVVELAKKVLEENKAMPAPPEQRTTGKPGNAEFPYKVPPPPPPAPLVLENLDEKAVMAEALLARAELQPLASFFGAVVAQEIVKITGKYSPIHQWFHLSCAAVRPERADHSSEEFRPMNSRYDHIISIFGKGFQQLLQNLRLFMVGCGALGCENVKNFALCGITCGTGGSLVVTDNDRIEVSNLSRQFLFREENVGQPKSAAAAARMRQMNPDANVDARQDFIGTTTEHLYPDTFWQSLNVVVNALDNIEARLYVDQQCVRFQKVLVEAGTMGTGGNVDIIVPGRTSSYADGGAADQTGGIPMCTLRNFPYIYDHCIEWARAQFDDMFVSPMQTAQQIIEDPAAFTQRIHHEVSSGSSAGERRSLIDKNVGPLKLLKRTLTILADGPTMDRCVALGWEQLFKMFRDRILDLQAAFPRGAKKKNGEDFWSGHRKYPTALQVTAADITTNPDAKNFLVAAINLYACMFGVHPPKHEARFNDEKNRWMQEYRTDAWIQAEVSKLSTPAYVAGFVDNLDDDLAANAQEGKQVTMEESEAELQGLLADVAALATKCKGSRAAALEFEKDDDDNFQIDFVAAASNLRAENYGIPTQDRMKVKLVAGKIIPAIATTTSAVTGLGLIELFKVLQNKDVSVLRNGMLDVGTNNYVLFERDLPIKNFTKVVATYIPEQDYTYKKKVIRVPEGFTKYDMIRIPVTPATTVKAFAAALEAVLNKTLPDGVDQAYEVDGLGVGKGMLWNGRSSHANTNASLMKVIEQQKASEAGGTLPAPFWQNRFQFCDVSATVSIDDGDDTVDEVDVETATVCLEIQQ
The assay is described as follows: Leishmania donovani Ubiquitin Activating Enzyme (LdE1). The format is functional. The note with it: 30 µM.

The target of assay [3] is Sialic acid-binding Ig-like lectin 9 (Homo sapiens) (UniProt Q9Y336). In words: Hs-Siglec9 ALPHAscreen SOP 20170721. The note with it: 10 µM. Background: Bead proximity is the source of the signal in Alpha formats.
For the next assay, the system named is Trypanosoma cruzi. The assay is described as follows: Trypanosoma cruzi phosphomannomutase and mannose-1-phosphate guanylyltransferase assay. The format is functional. The note with it: 10 µM.
Assay [4] concerns the target T2, Arginase-2, mitochondrial (Homo sapiens) (UniProt P78540).
T2 sequence (whole entry): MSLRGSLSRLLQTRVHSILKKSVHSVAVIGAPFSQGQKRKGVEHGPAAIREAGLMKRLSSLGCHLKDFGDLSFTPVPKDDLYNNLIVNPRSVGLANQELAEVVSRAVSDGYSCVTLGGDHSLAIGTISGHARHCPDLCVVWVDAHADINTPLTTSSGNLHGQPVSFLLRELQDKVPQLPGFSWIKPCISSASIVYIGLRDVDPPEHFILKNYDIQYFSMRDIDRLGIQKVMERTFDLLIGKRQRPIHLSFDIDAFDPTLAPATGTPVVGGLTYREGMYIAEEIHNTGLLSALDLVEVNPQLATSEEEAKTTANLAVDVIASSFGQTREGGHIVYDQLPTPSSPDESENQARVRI
The assay is described as follows: in vitro enzyme assay to detect the production of urea directly proportional to the activity of Arginase II. Note: in the data most compounds retested in dose-response had high values. The format is functional. Particulars: 33.3 µM.

In assay [5] the target is T3, Proteasome subunit beta (Trypanosoma cruzi) (UniProt O96673).
T3 sequence (whole entry): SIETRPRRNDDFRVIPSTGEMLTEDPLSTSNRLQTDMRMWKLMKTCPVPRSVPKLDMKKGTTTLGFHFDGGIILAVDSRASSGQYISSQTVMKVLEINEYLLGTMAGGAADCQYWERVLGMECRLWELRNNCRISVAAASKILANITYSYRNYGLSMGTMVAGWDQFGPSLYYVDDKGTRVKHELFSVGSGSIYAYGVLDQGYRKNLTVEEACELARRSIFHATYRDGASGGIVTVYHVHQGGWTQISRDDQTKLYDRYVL
In words: Trypanosoma cruzi proteasome chymotrypsin-like activity (TcProtChymo) assay. Note: in the data most compounds retested in dose-response had high values. The format is functional. Particulars: 9.37 µM.

For a further assay, the species on record is Homo sapiens. The assay is described as follows: To identify inhibition of the IFN signalling (Jak-Stat) pathway via expression of an eGFP reporter gene under the control of an IFN-stimulated response element (ISRE) containing MxA promoter. The note with it: 30 µM. The format is functional. Background: In a reporter assay the amount or activity of a reporter protein is the signal.

The target of assay [6] is T4, Tyrosyl-tRNA synthetase, putative (Trypanosoma cruzi (strain CL Brener)) (UniProt Q4DSP6).
T4 sequence (whole entry): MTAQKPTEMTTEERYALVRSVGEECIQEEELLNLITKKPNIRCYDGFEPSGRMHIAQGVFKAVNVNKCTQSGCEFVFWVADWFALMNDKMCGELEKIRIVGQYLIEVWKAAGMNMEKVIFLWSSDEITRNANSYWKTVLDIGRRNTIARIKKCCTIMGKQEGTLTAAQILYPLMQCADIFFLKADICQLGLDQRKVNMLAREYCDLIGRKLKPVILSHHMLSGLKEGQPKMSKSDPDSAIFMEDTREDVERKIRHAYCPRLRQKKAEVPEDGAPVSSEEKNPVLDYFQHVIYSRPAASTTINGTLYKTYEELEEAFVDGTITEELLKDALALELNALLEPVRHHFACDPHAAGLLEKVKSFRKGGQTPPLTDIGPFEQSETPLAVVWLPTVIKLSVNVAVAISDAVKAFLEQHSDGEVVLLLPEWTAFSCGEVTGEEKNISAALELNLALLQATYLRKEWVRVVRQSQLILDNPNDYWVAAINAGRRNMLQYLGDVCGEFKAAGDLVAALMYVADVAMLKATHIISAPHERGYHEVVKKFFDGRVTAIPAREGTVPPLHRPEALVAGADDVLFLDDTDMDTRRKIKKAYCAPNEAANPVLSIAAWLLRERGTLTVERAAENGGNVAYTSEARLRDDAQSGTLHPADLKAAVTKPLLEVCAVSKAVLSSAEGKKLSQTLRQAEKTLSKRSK
In words: Trypanosoma cruzi tyrosyl tRNA synthetase (TcYRS) _High Tyrosine SOP. Note: in the data most compounds retested in dose-response had high values. The format is functional. Particulars: 30 µM.

For assay [7], the target named is T4, Tyrosyl-tRNA synthetase, putative (Trypanosoma cruzi (strain CL Brener)). The assay is described as follows: Trypanosoma cruzi tyrosyl tRNA synthetase (TcYRS) SOP. The format is functional. The note with it: 30 µM.
Assay [8] has as its target Chromo domain-containing protein 1 (Saccharomyces cerevisiae (strain ATCC 204508 / S288c) (Baker's yeast)) (UniProt P32657). In words: ScCHD-1 Enzyme Inhibition Assay. Note: in the data most compounds retested in dose-response had high values. The format is functional. Particulars: 30 µM.

Each structure is given as a SMILES string. For some assays here: Measured potencies and affinities stand elsewhere.

Chain of Protein translocase subunit SecA (Escherichia coli (strain K12)) (P10408 whole entry): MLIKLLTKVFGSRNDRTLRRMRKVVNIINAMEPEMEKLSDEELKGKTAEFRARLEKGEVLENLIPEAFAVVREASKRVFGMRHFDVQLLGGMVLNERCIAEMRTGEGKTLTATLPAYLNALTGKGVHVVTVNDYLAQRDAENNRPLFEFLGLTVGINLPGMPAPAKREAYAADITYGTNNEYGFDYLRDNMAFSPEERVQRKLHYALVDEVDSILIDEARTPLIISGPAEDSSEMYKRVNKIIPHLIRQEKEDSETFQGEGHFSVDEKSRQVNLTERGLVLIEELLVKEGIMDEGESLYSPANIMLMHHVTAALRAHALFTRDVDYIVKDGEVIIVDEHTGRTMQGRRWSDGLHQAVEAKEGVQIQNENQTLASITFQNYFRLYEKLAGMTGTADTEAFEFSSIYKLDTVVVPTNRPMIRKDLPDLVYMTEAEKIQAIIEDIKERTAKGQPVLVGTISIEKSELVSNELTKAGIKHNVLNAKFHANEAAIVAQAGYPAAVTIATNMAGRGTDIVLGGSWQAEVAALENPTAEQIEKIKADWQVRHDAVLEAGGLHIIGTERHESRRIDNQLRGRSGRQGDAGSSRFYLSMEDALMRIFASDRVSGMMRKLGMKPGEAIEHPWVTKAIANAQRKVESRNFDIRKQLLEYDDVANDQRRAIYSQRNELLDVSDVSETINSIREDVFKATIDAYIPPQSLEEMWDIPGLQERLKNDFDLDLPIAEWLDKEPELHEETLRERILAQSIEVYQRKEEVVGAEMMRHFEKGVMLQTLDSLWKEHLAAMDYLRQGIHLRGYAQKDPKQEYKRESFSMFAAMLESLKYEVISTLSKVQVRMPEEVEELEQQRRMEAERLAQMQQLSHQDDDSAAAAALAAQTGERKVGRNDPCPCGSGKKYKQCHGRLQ
Chain of Sialic acid-binding Ig-like lectin 9 (Homo sapiens) (Q9Y336 whole entry): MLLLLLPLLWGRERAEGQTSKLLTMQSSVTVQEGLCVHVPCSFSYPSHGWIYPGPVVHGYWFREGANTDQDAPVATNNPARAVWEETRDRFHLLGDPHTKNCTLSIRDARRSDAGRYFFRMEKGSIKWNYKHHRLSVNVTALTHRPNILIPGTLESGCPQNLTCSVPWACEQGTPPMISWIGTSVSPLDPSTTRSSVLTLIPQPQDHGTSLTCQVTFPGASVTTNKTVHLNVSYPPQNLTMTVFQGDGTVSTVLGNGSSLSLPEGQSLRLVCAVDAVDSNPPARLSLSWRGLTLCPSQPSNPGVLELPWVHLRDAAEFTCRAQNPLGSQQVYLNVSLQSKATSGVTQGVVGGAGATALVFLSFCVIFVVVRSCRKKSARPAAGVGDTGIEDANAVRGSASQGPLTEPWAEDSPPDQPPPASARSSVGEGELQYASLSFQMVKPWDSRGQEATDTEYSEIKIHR
Chain of Chromo domain-containing protein 1 (Saccharomyces cerevisiae (strain ATCC 204508 / S288c) (Baker's yeast)) (P32657 whole entry, the tested form may be a part): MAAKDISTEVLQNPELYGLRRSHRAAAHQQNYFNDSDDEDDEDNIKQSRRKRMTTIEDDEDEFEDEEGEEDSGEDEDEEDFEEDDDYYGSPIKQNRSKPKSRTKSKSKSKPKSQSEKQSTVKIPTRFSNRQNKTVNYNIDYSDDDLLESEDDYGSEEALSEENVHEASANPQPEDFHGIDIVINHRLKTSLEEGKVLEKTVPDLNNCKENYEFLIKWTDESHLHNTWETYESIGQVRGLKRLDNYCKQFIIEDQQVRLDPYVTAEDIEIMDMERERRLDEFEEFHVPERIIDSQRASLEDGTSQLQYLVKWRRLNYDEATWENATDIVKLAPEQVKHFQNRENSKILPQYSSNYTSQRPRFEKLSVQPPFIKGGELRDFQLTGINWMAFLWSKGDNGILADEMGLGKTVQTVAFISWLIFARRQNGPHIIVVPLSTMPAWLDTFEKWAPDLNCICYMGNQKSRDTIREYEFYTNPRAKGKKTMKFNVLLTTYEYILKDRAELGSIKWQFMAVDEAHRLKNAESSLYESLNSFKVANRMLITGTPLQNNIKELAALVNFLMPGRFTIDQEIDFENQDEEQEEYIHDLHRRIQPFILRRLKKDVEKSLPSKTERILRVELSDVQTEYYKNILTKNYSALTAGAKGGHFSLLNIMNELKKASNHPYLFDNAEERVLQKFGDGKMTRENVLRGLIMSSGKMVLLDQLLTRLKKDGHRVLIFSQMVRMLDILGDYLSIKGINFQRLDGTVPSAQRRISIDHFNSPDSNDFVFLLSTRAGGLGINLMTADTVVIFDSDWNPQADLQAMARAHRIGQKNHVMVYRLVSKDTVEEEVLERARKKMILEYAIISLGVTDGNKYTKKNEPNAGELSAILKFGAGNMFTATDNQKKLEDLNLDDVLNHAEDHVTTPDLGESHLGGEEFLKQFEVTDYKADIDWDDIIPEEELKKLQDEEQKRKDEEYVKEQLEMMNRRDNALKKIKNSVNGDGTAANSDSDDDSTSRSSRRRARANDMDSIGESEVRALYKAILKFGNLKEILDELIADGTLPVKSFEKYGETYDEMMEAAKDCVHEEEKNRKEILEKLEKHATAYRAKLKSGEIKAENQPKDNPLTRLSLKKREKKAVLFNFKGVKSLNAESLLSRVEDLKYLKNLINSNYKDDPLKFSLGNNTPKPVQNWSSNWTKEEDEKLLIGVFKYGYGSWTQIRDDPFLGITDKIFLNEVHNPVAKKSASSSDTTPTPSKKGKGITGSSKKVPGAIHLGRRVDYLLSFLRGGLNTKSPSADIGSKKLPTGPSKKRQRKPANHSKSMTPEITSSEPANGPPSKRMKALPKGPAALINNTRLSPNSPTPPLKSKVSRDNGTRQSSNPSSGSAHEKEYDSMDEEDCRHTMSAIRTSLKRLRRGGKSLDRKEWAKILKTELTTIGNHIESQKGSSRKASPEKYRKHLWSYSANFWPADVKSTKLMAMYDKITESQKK

With `Cc1cc(OCC(=O)NS(=O)(=O)c2c(C)noc2C)ccc1Cl`, the Percent Effect is -0.396% in assay [1]; -5.13% in assay [2]; 2.29% in assay [3]; 4.79% in the assay on Trypanosoma cruzi; 0% in [4]; 1.28% in assay [5]. Further, the Percent Effect in the assay listed under Homo sapiens is 18.7%; in [6], -5.26%; in assay [7] it was -1.21%; in [8], 0.575%.

For the molecule `CC(C)c1nc(CC(=O)N2CCCC(n3cncn3)C2)cs1` (stereo not given), the Percent Effect in [1] was -0.0395%; in [2], 20.5%; in assay [3], -14.2%; in the assay with Trypanosoma cruzi it was 4.6%; in [4] it was 8.2%; in [5], 14.2%. Further, the Percent Effect was 24% in the assay listed under Homo sapiens, 1.44% in assay [6], 22.9% in assay [7] and -5.56% in [8].

Consider `Cc1cccc(C(=O)N2CCCN(Cc3cnn(C)c3)CC2)n1`, for which the Percent Effect in assay [1] was -0.00911%; in [2], -5.13%; in [3], 4.36%; in the assay on Trypanosoma cruzi, 1.6%; in [4] it was 6.15%; in [5], -6.74%. In addition, the Percent Effect in the assay filed under Homo sapiens is 13.4%; in assay [6], -0.478%; in assay [7], 1.21%; in assay [8], -3.37%.

In the case of `Cc1ccc2c(n1)N(Cc1cccnc1)CCN(C(=O)C1CCC1)C2`, the Percent Effect was -1.28% in assay [1]; 6.49% in [2]; -4.98% in [3]; -4.77% with Trypanosoma cruzi; 7.29% in assay [4]; 11.4% in [5]. The Percent Effect is 16.9% in the assay filed under Homo sapiens, 4.74% in assay [6], 7.69% in [7] and -6.47% in assay [8].

Consider `CC(C)NC(=O)Nc1ccc(CNCc2cccc(OC(F)F)c2)cc1`, for which the Percent Effect is -3.77% in assay [1]; 10.4% in [2]; -3.29% in assay [3]; -2.98% in the assay on Trypanosoma cruzi; -10% in assay [4]; 24% in assay [5]. The Percent Effect in the assay filed under Homo sapiens was 25.1%; in assay [6] it was 4.9%; in assay [7] it was 7.06%; in assay [8] it was -10.9%.

Turning to `O=C(Cc1cn2ccsc2n1)N1CCCC(n2cncn2)C1` (stereo not given), the Percent Effect was -3.72% in [1]; 12.8% in [2]; -3.95% in assay [3]; -4.22% in the assay on Trypanosoma cruzi; -5.74% in assay [4]; 13.9% in assay [5]. For the same molecule, the Percent Effect in the assay listed under Homo sapiens is 31.1%; in [6], 4.31%; in assay [7], 13.2%; in assay [8] it was -5.26%.

Turning to `O=C(CSc1ccc(F)c(F)c1)NS(=O)(=O)c1ccc2c(c1)OCCO2`, the Percent Effect in assay [1] was -1.98%; in [2], 2.56%; in [3], -9.59%; with Trypanosoma cruzi, 0.282%; in assay [4], 1.23%; in [5] it was 3.16%. Further, the Percent Effect in the assay filed under Homo sapiens is 12.6%; in assay [6], -4.31%; in assay [7] it was 8.43%; in assay [8], -1.38%.

Consider `Cc1nccn1-c1cccc(C2CCCN2S(=O)(=O)N(C)C)n1` (stereo not given), for which the Percent Effect in assay [1] was -4.04%; in assay [2] it was 14.7%; in assay [3], 13.1%; in the assay with Trypanosoma cruzi, 1.77%; in assay [4] it was -0.443%; in assay [5], 8.05%. Moreover, the Percent Effect was 21% in the assay listed under Homo sapiens, 5.29% in [6], 15% in assay [7] and -24.5% in assay [8].

`O=C(CO)N1CCc2onc(Cn3cccn3)c2C1`: the Percent Effect in assay [1] was -5.41%; in [2], 3.9%; in assay [3], 3.29%; with Trypanosoma cruzi, 1.27%; in assay [4], -1.62%; in [5], 7.5%. Further, the Percent Effect in the assay filed under Homo sapiens is -4.61%; in [6], 2.63%; in assay [7], 5.13%; in assay [8] it was 0.404%.

Take `CN1CCN(CC2CC2)C(=O)c2cnc(N3CCCCC3)nc21`: the Percent Effect is -6.28% in assay [1]; -45.3% in assay [2]; 3.74% in assay [3]; -1.41% with Trypanosoma cruzi; -3.99% in assay [4]; -4.83% in [5]. The Percent Effect in the assay listed under Homo sapiens is 19%; in [6], -2.63%; in assay [7], -5.13%; in [8], -2.64%.

As to `COc1ccccc1OCC(=O)NS(=O)(=O)c1ccccc1Br`, the Percent Effect in [1] is -3.71%; in [2] it was 13%; in assay [3], 10.4%; with Trypanosoma cruzi it was 5.78%; in [4] it was 5.12%; in assay [5] it was 3.51%. In addition, the Percent Effect in the assay listed under Homo sapiens was 4.3%; in assay [6], 0%; in assay [7], 16.5%; in [8] it was -9.19%.
